Data taken from PubChem BioAssay AID1159580 (chemical genetic matrix, 2015).
About 2,000 (36%) of roughly 5,500 compounds were called active. Roughly 18% stayed inconclusive and do not appear here. Cut-off read from the data, not from the text of the source: active = normalized growth mostly below about 0.91 (no sharp cut-off); inconclusive = no clear call, values can overlap the other calls; inactive = mostly above about 0.92. The list shows a part of the results.

Assay: chemical genetic growth profiling, strain panel (AID 1159580);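 note: tested at 20 µM; growth read once vehicle control cultures reached saturation at 30 °C; 1 = growth at the plate median or of vehicle wells; lower values mean less growth of the strain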
Settings: growth OD
[1] = S. cerevisiae deletion strains, locus YAL013W, strain DEP1, stronger effect = lower value
[2] = S. cerevisiae deletion strains, locus YGR078C, strain PAC10, stronger effect = lower value
[3] = S. cerevisiae deletion strains, locus YNL153C, strain GIM3, stronger effect = lower value
[4] = S. cerevisiae deletion strains, locus YPL241C, strain CIN2, stronger effect = lower value

Measured: normalized growth

C=CCn1c(=O)c2c(nc(-c3ccc(S(=O)(=O)O)cc3)n2C)n(C)c1=O
inactive: [1] 0.982 | S. cerevisiae deletion strains, locus YAL040C, strain CLN3, stronger effect = lower value 0.965 | S. cerevisiae deletion strains, locus YCL061C, strain MRC1 (second series), stronger effect = lower value 0.985 | S. cerevisiae deletion strains, locus YDR363W, strain ESC2, stronger effect = lower value 1.07 | S. cerevisiae deletion strains, locus YER002W, strain NOP16, stronger effect = lower value 1.01 | [2] 0.997 | [3] 1.01 | S. cerevisiae deletion strains, locus YNL175C, strain NOP13, stronger effect = lower value 1 | S. cerevisiae deletion strains, locus YNL197C, strain WHI3, stronger effect = lower value 0.987 | S. cerevisiae deletion strains, locus YNL224C, strain SQS1, stronger effect = lower value 0.99 | S. cerevisiae deletion strains, locus YOR083W, strain WHI5 (second series), stronger effect = lower value 1.03 | [4] 0.979

CCOP(=S)(OCC)Oc1cc(C)nc(C(C)C)n1
inactive: [1] 0.978 | S. cerevisiae deletion strains, locus YBR021W, strain FUR4, stronger effect = lower value 1.03 | S. cerevisiae deletion strains, locus YBR229C, strain ROT2, stronger effect = lower value 0.955 | S. cerevisiae deletion strains, locus YCL029C, strain bik1, stronger effect = lower value 0.985 | S. cerevisiae deletion strains, locus YDL035C, strain GPR1, stronger effect = lower value 0.946 | S. cerevisiae deletion strains, locus YDL074C, strain BRE1, stronger effect = lower value 0.901 | S. cerevisiae deletion strains, locus YDL101C, strain DUN1, stronger effect = lower value 0.96 | S. cerevisiae deletion strains, locus YDL134C, strain PPH21, stronger effect = lower value 0.995 | S. cerevisiae deletion strains, locus YDL185W, strain tfp1, stronger effect = lower value 0.972 | S. cerevisiae deletion strains, locus YDL192W, strain arf1, stronger effect = lower value 0.985 | S. cerevisiae deletion strains, locus YDR101C, strain arx1, stronger effect = lower value 1 | S. cerevisiae deletion strains, locus YDR150W, strain NUM1, stronger effect = lower value 0.984 | S. cerevisiae deletion strains, locus YDR162C, strain NBP2, stronger effect = lower value 0.976 | S. cerevisiae deletion strains, locus YDR318W, strain mcm21, stronger effect = lower value 0.98 | S. cerevisiae deletion strains, locus YDR388W, stronger effect = lower value 0.991 | S. cerevisiae deletion strains, locus YDR502C, strain sam2, stronger effect = lower value 0.994 | S. cerevisiae deletion strains, locus YEL061C, strain CIN8, stronger effect = lower value 0.989 | S. cerevisiae deletion strains, locus YER110C, stronger effect = lower value 0.981 | S. cerevisiae deletion strains, locus YER155C, strain BEM2, stronger effect = lower value 0.996 | S. cerevisiae deletion strains, locus YER167W, strain BCK2, stronger effect = lower value 0.99 | S. cerevisiae deletion strains, locus YGL078C, strain dbp3, stronger effect = lower value 0.995 | S. cerevisiae deletion strains, locus YGL086W, strain mad1, stronger effect = lower value 0.989 | S. cerevisiae deletion strains, locus YGL248W, strain PDE1, stronger effect = lower value 0.961 | [2] 0.976 | S. cerevisiae deletion strains, locus YGR135W, strain pre9, stronger effect = lower value 0.995 | S. cerevisiae deletion strains, locus YGR229C, strain SMI1, stronger effect = lower value 0.991 | S. cerevisiae deletion strains, locus YGR252W, strain gcn5, stronger effect = lower value 0.998 | S. cerevisiae deletion strains, locus YHR030C, strain SLT2, stronger effect = lower value 0.988 | S. cerevisiae deletion strains, locus YHR079C, strain IRE1 (second series), stronger effect = lower value 0.994 | S. cerevisiae deletion strains, locus YHR094C, strain hxt1, stronger effect = lower value 0.996 | S. cerevisiae deletion strains, locus YHR129C, strain ARP1, stronger effect = lower value 0.977 | S. cerevisiae deletion strains, locus YHR200W, strain rpn10, stronger effect = lower value 0.993 | S. cerevisiae deletion strains, locus YIL066C, strain RNR3, stronger effect = lower value 0.979 | S. cerevisiae deletion strains, locus YIL073C, strain SPO22, stronger effect = lower value 1.01 | S. cerevisiae deletion strains, locus YIL125W, strain kgd1, stronger effect = lower value 0.993 | S. cerevisiae deletion strains, locus YIR030C, strain dcg1, stronger effect = lower value 0.995 | S. cerevisiae deletion strains, locus YJL095W, strain BCK1, stronger effect = lower value 0.973 | S. cerevisiae deletion strains, locus YJL134W, strain LCB3, stronger effect = lower value 0.982 | S. cerevisiae deletion strains, locus YJL168C, strain set2, stronger effect = lower value 0.987 | S. cerevisiae deletion strains, locus YJL187C, strain SWE1 (second series), stronger effect = lower value 0.978 | S. cerevisiae deletion strains, locus YJR043C, strain POL32, stronger effect = lower value 0.991 | S. cerevisiae deletion strains, locus YJR075W, strain HOC1, stronger effect = lower value 0.977 | S. cerevisiae deletion strains, locus YKL009W, strain mrt4, stronger effect = lower value 0.949 | S. cerevisiae deletion strains, locus YKL068W, stronger effect = lower value 0.993 | S. cerevisiae deletion strains, locus YKL085W, strain MDH1 (second series), stronger effect = lower value 0.988 | S. cerevisiae deletion strains, locus YKL085W, strain MDH1, stronger effect = lower value 0.988 | S. cerevisiae deletion strains, locus YKL190W, strain CNB1, stronger effect = lower value 0.993 | S. cerevisiae deletion strains, locus YKR001C, strain vps1, stronger effect = lower value 0.999 | S. cerevisiae deletion strains, locus YLR039C, strain RIC1, stronger effect = lower value 0.966 | S. cerevisiae deletion strains, locus YLR058C, strain SHM2, stronger effect = lower value 0.971 | S. cerevisiae deletion strains, locus YLR102C, strain apc9, stronger effect = lower value 0.987 | S. cerevisiae deletion strains, locus YLR262C, strain YPT6, stronger effect = lower value 0.946 | S. cerevisiae deletion strains, locus YLR268W, strain sec22, stronger effect = lower value 0.993 | S. cerevisiae deletion strains, locus YLR330W, strain CHS5, stronger effect = lower value 0.989 | S. cerevisiae deletion strains, locus YLR342W, strain FKS1 (second series), stronger effect = lower value 0.975 | S. cerevisiae deletion strains, locus YLR371W, strain rom2, stronger effect = lower value 0.995 | S. cerevisiae deletion strains, locus YLR418C, strain cdc73, stronger effect = lower value 0.959 | S. cerevisiae deletion strains, locus YML016C, strain PPZ1, stronger effect = lower value 0.993 | S. cerevisiae deletion strains, locus YML032C, strain rad52, stronger effect = lower value 0.989 | S. cerevisiae deletion strains, locus YML124C, strain tub3, stronger effect = lower value 0.998 | S. cerevisiae deletion strains, locus YMR078C, strain ctf18, stronger effect = lower value 0.991 | S. cerevisiae deletion strains, locus YMR223W, strain ubp8, stronger effect = lower value 0.988 | S. cerevisiae deletion strains, locus YMR263W, strain SAP30, stronger effect = lower value 0.98 | S. cerevisiae deletion strains, locus YMR307W, strain GAS1, stronger effect = lower value 0.976 | S. cerevisiae deletion strains, locus YNL067W, strain RPL9B, stronger effect = lower value 0.972 | S. cerevisiae deletion strains, locus YNL128W, strain TEP1, stronger effect = lower value 0.957 | [3] 0.984 | S. cerevisiae deletion strains, locus YNL233W, strain BNI4, stronger effect = lower value 0.984 | S. cerevisiae deletion strains, locus YNL250W, strain rad50, stronger effect = lower value 0.984 | S. cerevisiae deletion strains, locus YNL271C, strain bni1, stronger effect = lower value 0.992 | S. cerevisiae deletion strains, locus YNL298W, strain CLA4, stronger effect = lower value 0.995 | S. cerevisiae deletion strains, locus YNL307C, strain MCK1, stronger effect = lower value 0.998 | S. cerevisiae deletion strains, locus YNL322C, strain KRE1, stronger effect = lower value 0.978 | S. cerevisiae deletion strains, locus YNR052C, strain pop2, stronger effect = lower value 0.99 | S. cerevisiae deletion strains, locus YOL006C, strain TOP1, stronger effect = lower value 0.967 | S. cerevisiae deletion strains, locus YOL012C, strain htz1 0.881 | S. cerevisiae deletion strains, locus YOL147C, strain pex11, stronger effect = lower value 0.998 | S. cerevisiae deletion strains, locus YOR061W, strain CKA2, stronger effect = lower value 0.967 | S. cerevisiae deletion strains, locus YOR069W, strain VPS5, stronger effect = lower value 0.989 | S. cerevisiae deletion strains, locus YOR136W, strain idh2, stronger effect = lower value 0.986 | S. cerevisiae deletion strains, locus YOR144C, strain elg1, stronger effect = lower value 0.995 | S. cerevisiae deletion strains, locus YOR184W, strain ser1, stronger effect = lower value 0.987 | S. cerevisiae deletion strains, locus YOR316C, strain cot1, stronger effect = lower value 0.975 | S. cerevisiae deletion strains, locus YPL055C, strain LGE1, stronger effect = lower value 0.956 | [4] 0.989 | S. cerevisiae deletion strains, locus YPR119W, strain clb2, stronger effect = lower value 0.997 | S. cerevisiae deletion strains, locus YPR141C, strain kar3, stronger effect = lower value 0.984 | S. cerevisiae deletion strains, locus YPR163C, strain tif3, stronger effect = lower value 1 | S. cerevisiae deletion strains, locus YPR167C, strain met16, stronger effect = lower value 0.987 | S. cerevisiae deletion strains, strain wtn01, stronger effect = lower value 1 | S. cerevisiae strains, strain wild type, stronger effect = lower value 0.987
